Screening results: PubChem, National Center for Advancing Translational Sciences (NCATS)
HT1080NT lethal = qHTS for induction of synthetic lethality in tumor cells producing 2HG: qHTS for the HT-1080-NT fibrosarcoma cell line. HT-1080-NT fibrosarcoma viability, CellTiter-Glo ATP luminescence, 48 h. Potency, µM (highest dose often 46.1 µM), inactives show at the highest dose activity, negative = less viability, hits mostly cytotoxic. hit rate 1.6% among 360,000. AID 686970, 2013;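 also: NT is the 2HG producing partner of a matched IDH1 knockdown line; potency is read from the fitted curve at half-maximal effect; 0% = DMSO-treated cells and -100% = media-only wells without cells; nearly all actives have a fitted effect of over 55% in size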
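750 cells/well, RPMI + 5% FBS; 2 h settle, compound pin-transfer, 48 h at 37 degrees C. CellTiter-Glo 10 min RT, luminescence. Normalized to DMSO and media-only wells.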
HT1080 IDH1KD tx = qHTS for induction of synthetic lethality in tumor cells producing 2HG: qHTS for the HT-1080-IDH1KD cell line; HT-1080 IDH1 knockdown viability, ATP luminescence, 48 h; Potency, µM (top dose mostly 46.1 µM), for inactives: at the highest dose activity, negative = toxicity, usual class: cytotoxic; hit rate 2% among 360,000;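 also: potency is read from the fitted curve at half-maximal effect; 0% = DMSO wells and -100% = cell-free medium wells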
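Assay cells: HT-1080 with IDH1 knockdown, 750 per well, RPMI/5% FBS. Exposure: 48 h at 37 °C following 2 h pre-incubation. Read: CellTiter-Glo luminescence; fitted concentration-response, curve class assigned.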
TDP1 cell noCPT = qHTS for Inhibitors of human tyrosyl-DNA phosphodiesterase 1 (TDP1): qHTS in cells in absence of CPT; hit rate 15% among 420,000; AID 686978, 2013; DT40 Tdp1-/- hTDP1 cells, no CPT, ATP luminescence, 48 h; Potency, µM (highest dose often 46.2 µM), for inactives: top-dose activity change, negative = growth inhibition, hits mostly inhibitors; also: potency is read from the fitted curve at half-maximal effect; nearly all actives have a fitted effect of over 55% in size
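Chicken DT40 Tdp1-/- cells stably complemented with human TDP1 were seeded at 400 cells/well with DMSO in place of 20 nM camptothecin. After compound pinning, cells grew at least 48 hr at 37 °C; viability read by CellTiter-Glo luminescence.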
ELG1 repair inh = qHTS screen for small molecules that inhibit ELG1-dependent DNA repair in human embryonic kidney (HEK293T) cells expressing luciferase-tagged ELG1. HEK293T ELG1-luciferase reporter, luminescence, 16 h; DNA damage induced by 5-fluorouridine. AID 504467, 2011. Potency, µM (doses to about 46.1 µM), inactives show top-dose activity change, negative = inhibition, most hits filed as inhibitors. hit rate 2.3% among 330,000; also: potency is read from the fitted curve at half-maximal effect; nearly all actives have a fitted effect of over 55% in size
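5-Fluorouridine DNA damage + compound/DMSO, 2,000 cells/well, 16 h, 37 °C/5% CO2. ONE-Glo, 30 min RT, luminescence. Readout = decrease in reporter signal.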
DT40 TDP1 CPT = qHTS for Inhibitors of human tyrosyl-DNA phosphodiesterase 1 (TDP1): qHTS in cells in presence of CPT; chicken DT40 Tdp1-/-;hTDP1 cells + 20 nM CPT, ATP luminescence, 48 h; Potency, µM (highest dose often 46.2 µM), inactives show at the top dose activity change, negative = growth inhibition, usual class: inhibitors; hit rate 12% among 420,000; AID 686979, 2013; also: potency is read from the fitted curve at half-maximal effect; nearly all actives have a fitted effect of over 55% in size
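Chicken DT40 Tdp1-/- cells stably complemented with human TDP1 were seeded at 400 cells/well in medium containing 20 nM camptothecin, exposed to pin-transferred compounds, and grown at 37 °C for at least 48 hr. Viability was read as ATP luminescence.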
IL1B secr inh = qHTS for Inhibitors of Inflammasome Signaling: IL-1-beta AlphaLISA Primary Screen; THP-1 LPS/ATP IL-1B secretion, AlphaLISA, 16 h; active compounds read low; hit rate 4.7% among 360,000; activity change, % at 57.5 µM; in the data active = activity change below about -50%; inconclusive = mostly about -30% to -49%
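THP-1 cells pretreated 1 hr with compounds (up to 57.5 uM final), then stimulated with LPS (250 ng/mL final) plus ATP (1.25 mM final); secreted IL-1B measured by AlphaLISA after 16 hr, decreased signal indicating inhibition.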
The depositor's hits bear a star; ? = inconclusive; . = no result shown; ! = a repeat was not active; [ ] = remark or other dose. Only some compounds are listed: those with a hit (about 19% of all), similar ones and a draw of the others. Unless noted, calls follow the shape of the dose curve; as a rule, active = well fitted curve in the direction sought with a large enough effect; inconclusive = small, poorly fitted or top-dose-only effect, or another doubt; inactive = no such curve, though single readings can be large; an effect the other way counts as inactive or inconclusive. Unless noted, % is scaled to controls: 0 for no effect and ±100 for the full control effect.

SMILES | HT1080NT lethal | HT1080 IDH1KD tx | TDP1 cell noCPT | ELG1 repair inh | DT40 TDP1 CPT | IL1B secr inh
COc1cccc2c1C(=O)c1c(O)c3c(c(O)c1C2=O)C[C@@](O)(C(=O)CO)C[C@@H]3OC1CC(N)C(O)C(C)O1 (stereo not given in full) | ? | 4.6µM* | 0.26µM* | . | 0.29µM* | -105*
Cc1cc(Cl)ccc1OCC(=O)N1CCCCC1 | 17% | 13% | -22% | ? | -4% | -5
Cc1nc(CCN2C(=O)c3ccccc3C2=O)n[nH]1 | 9% | 5% | 23µM* | 11% | ? | -4
CN(CC(=O)Nc1ccccc1N1CCOCC1)S(=O)(=O)c1ccc(Cl)cc1 | -5% | 9% | ? | 26µM* | 21µM* | -3
COc1cc(SC)ccc1C(=O)N1CCN(c2ccccc2)CC1 | 1% | -7% | ? | -9% | -9% | -80*
CCOC(=O)c1[nH]c(CSc2nnc(-c3ccc(OC)cc3)o2)c(C(=O)OCC)c1C | -4% | -2% | -11% | ? | -19% | -8
COc1ccc(NC(=O)Cn2c(=O)n(Cc3ccccc3)c(=O)c3sc4ccccc4c32)cc1 | . | . | 13µM* | . | -22% | .
CCOc1ccc(Cl)cc1-c1cc(C(=O)Nc2ccc(Br)cc2)[nH]n1 | -29% | ? | 18µM* | . | 23µM* | -24
CCN1/C(=C/c2ccc3cc(C)cc(C)c3[n+]2CC)Sc2cc(C)ccc21 | 7.3µM* | ? | 0.18µM* | ? | 0.65µM* | -97*
Cc1ccc(S(=O)(=O)c2cn(CC(=O)Nc3ccc4c(c3)OCO4)c3ccc(C)cc3c2=O)cc1 | . | . | -15% | . | 6% | .
Cc1ccccc1Cn1c(C)nc2ccccc21 | -21% | ? | 5.8µM* | 17% | ? | -5
CC(C)(C)c1cc(OC(=O)c2ccccc2F)ccc1O | 33µM* | 21µM* | ? | -7% | ? | -69*
COC(OC)c1ccc(C#N)c(=O)[nH]1 | 0% | -1% | 4% | 1% | -13% | 8
COc1ccc(CNC(=O)COCc2cc(-c3cccs3)on2)cc1 | . | . | ? | . | -17% | .
Cc1cc(Br)cc2c(C(=O)NCC3CCCO3)cc(-c3ccccc3)nc12 (stereo not given) | 3% | -4% | ? | ? | ? | 2
Cc1nnc(SCC(=O)NC2CCCCCC2)n1C(C)C | 21% | -4% | 14% | 13% | -5% | -5
COc1ccccc1N(C)S(=O)(=O)c1ccc(C(=O)OCC(=O)N2CCCCCC2)cc1 | 15% | 19% | -26% | 8% | 0% | 42
CCOC(=O)[C@@H]1[C@H]2COc3ccc(Br)cc3[C@@H]2N2C(=O)N(c3cccc(F)c3)C(=O)[C@@]12C | -1% | -4% | 18µM* | 15% | 26µM* | 10
CC1(c2ccc(Cl)cc2)CC(C)(C)N(C(=O)c2cccc(F)c2)c2ccccc21 (stereo not given) | . | . | 18µM* | . | ? | .
CCc1ccc2c(O)c3c(cc2c1C(=O)OC)C(=O)c1c(O)ccc(O)c1C3=O | . | . | 1% | . | -10% | .
COc1ccc(N2CCN(C(=O)CNC(=O)c3nn(-c4ccc(OC)cc4)c(=O)c4ccccc34)CC2)cc1 | -6% | -5% | 18µM* | 1% | ? | ?
Cc1cc(C)c2c(=O)n(CC(=O)Nc3ccc(Cl)cc3)sc2n1 | -18% | ? | 2.6µM* | 20% | 4.1µM* | -9
COc1cc(-c2nnc(SCC(=O)c3ccccc3)o2)cc(OC)c1OC | -20% | -15% | ? | ? | ? | -4
COc1ccc([N+](=O)[O-])cc1C(=O)NCCOc1ccc(Cl)cc1 | -2% | 0% | ? | -18% | -12% | ?
CC(Nc1nc(-c2ccc(F)cc2)cs1)c1nc2cc(Cl)c(Cl)cc2n1CCOCCO (stereo not given) | ? | -23% | 21µM* | . | 23µM* | 0
SMILES | HT1080NT lethal | HT1080 IDH1KD tx | TDP1 cell noCPT | ELG1 repair inh | DT40 TDP1 CPT | IL1B secr inh
CCCCC[C@H](C)N1C[C@H](COCc2ccccc2)Oc2cc(N3CCC[C@H]3CO)ccc2S1(=O)=O | ? | ? | 21µM* | . | ? | -55*
O=C(c1ccccc1F)N(NC(=O)C(O)(c1ccccc1)c1ccccc1)c1ccccc1 | -2% | -1% | ? | -14% | ? | -7
COc1ccc(CNC(=O)Cn2nc(C)c3c(C)n(-c4ccc(C)cc4)nc3c2=O)cc1OC | ? | -6% | -9% | 21µM* | -26% | -8
COc1ccc(C2(O)C(=O)Nc3ccc(C)cc32)cc1OC (stereo not given) | 9% | 14% | -22% | 5% | 3% | 50
Cc1cccc(-c2nc(CN3CCCC(C(=O)N4CCN(c5cc(Cl)ccc5C)CC4)C3)c(C)o2)c1 (stereo not given) | . | . | 21µM* | . | 16µM* | .
Cc1ncc2c(c1CNC(=O)c1ccc3c(c1)OCO3)CCN(C(=O)c1cccc(-n3cccn3)c1)C2 | . | . | -22% | . | 0%[9.04 µM] | .
COc1ccccc1C(OC(=O)c1cccs1)C(=O)NCC1CCCO1 (stereo not given) | 1% | -8% | -16% | -6% | -8% | 6
COC(=O)c1ccc(N2CCN(S(=O)(=O)c3ccc4ccccc4c3)CC2)c([N+](=O)[O-])c1 | -9% | -9% | 21µM* | -20% | 16µM* | -13
Cc1ccc2c(c1)-c1nc(-c3ccc4c(c3)NC(=O)CO4)cc(-c3ccc(Cl)cc3)c1CO2 | . | . | 1.3µM* | . | 1.5µM* | .
Cc1ccc(Cn2ccnc2SCC(=O)NCc2ccccc2)cc1 | . | . | 3% | . | -13% | .
CN(CCOc1ccc(Cl)cc1)C(=O)C1CCN(C(=O)c2ccc(Cl)cc2)CC1 | -1% | -6% | ? | ? | ? | -61*
Cc1ccc2c(CNC3CCCCC3)c(C(=O)O)n(Cc3ccc(F)cc3)c2c1 | . | . | ? | . | -20% | .
Cc1ccc(NC(=O)CN2C(=O)CSc3ccc(S(=O)(=O)N4CCCC4)cc32)c(C)c1 | . | . | -27% | . | -14% | .
COc1ccc(C(=O)NCc2nnc(SCC(=O)Nc3nnc(C)s3)o2)cc1OC | 10% | 2% | -12% | 12% | -8% | 20
